Growth data for 6 compounds are collected here from PubChem BioAssay (NCI).

Some test systems named below: HCT-15 colon; HT29 colon; SNB-75 CNS; SNB-19 CNS; U251 CNS; PC-3 prostate; SK-MEL-5 melanoma; UACC-62 melanoma; LOX IMVI melanoma; SK-MEL-28 melanoma; SK-MEL-2 melanoma; EKVX NSCLC; SN12C renal; UO-31 renal; TK-10 renal; ACHN renal; A498 renal; CCRF-CEM leukemia; MOLT-4 leukemia; CAKI-1 renal.
What all share (test): NCI-60 one-dose screen, 48 h (100 = growth as untreated, 0 = no growth, -100 = all killed)
Conditions in all cases: 10 µM unless noted

About 83,000 compounds went through this panel and 20% of them were active in at least one assay; those are over-represented in the sample as a whole.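 Negative percent growth values reflect cell death: -40 means 40% of the cells present at the start died, and -100 means all died.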 A number with no mark means an inactive call. Activity calls are given as the source filed them. How the source made its calls: active means growth percent below 10; inactive means the rest.

On to `COc1ccc(Oc2ccc(/C=N/NC(=O)CSc3nc4ccccc4c(=O)n3-c3ccc(Cl)cc3)cc2)cc1`, for which the growth in the test on HCT-15 colon is 56%; in the test on HT29 colon it was 16.1%; with SNB-75 CNS it was 41.6%; in the test with SNB-19 CNS it was 61.5%; in the test on U251 CNS, 36.5%; in the test with PC-3 prostate it was 63.7%. The growth is 78% in the test on SK-MEL-5 melanoma; 61.9% with UACC-62 melanoma; 14.7% with LOX IMVI melanoma; 89.3% with SK-MEL-28 melanoma; 97.6% in the test on SK-MEL-2 melanoma; 69.4% in the test with EKVX NSCLC. The growth is 52.7% in the test with SN12C renal; 47.7% with UO-31 renal; 96.5% in the test with TK-10 renal; 7.83% (active) in the test with ACHN renal; 72.9% with A498 renal; 63.5% in the test with CCRF-CEM leukemia. The growth in the test on MOLT-4 leukemia was 61.7%.

In the case of `NS(=O)(=O)c1ccc(Nc2nc(N/N=C/c3c[nH]c4ccccc34)nc(Nc3ccccc3)n2)cc1`, the growth in the test on HCT-15 colon was 75.5%; in the test on HT29 colon, 31.6%; in the test on SNB-75 CNS, 70.8%; with SNB-19 CNS, 56.7%; in the test on U251 CNS it was 28.1%; in the test with PC-3 prostate, 26%. The growth in the test on SK-MEL-5 melanoma is 39.8%; with UACC-62 melanoma, 38.3%; in the test on LOX IMVI melanoma it was -10.6% (active); in the test on SK-MEL-28 melanoma, 45.9%; in the test on SK-MEL-2 melanoma it was 67.3%; in the test with EKVX NSCLC, 67.4%. Moreover, the growth with SN12C renal was 40.2%; with UO-31 renal, 49.2%; in the test on TK-10 renal it was 94.7%; in the test with ACHN renal, 81.2%; with CAKI-1 renal, 53.9%; with CCRF-CEM leukemia, 12.9%. Besides, in the test on MOLT-4 leukemia, the growth was 19.9%.

Consider `COc1cccc(/C=C(/C)c2ccc3cccc(OC)c3[o+]2)c1O`, for which the growth is 98% with HCT-15 colon; 114% in the test on HT29 colon; 92.4% in the test with SNB-75 CNS; 95.6% in the test with SNB-19 CNS; 108% in the test on U251 CNS; 87.3% with PC-3 prostate. Moreover, the growth with SK-MEL-5 melanoma was 102%; with UACC-62 melanoma, 80.3%; with LOX IMVI melanoma it was 127%; with SK-MEL-28 melanoma, 98.9%; in the test on SK-MEL-2 melanoma, 106%; with EKVX NSCLC it was 89.6%. Further, the growth with SN12C renal is 97.3%; with UO-31 renal it was 88.8%; in the test with TK-10 renal, 116%; in the test on ACHN renal, 95.4%; with A498 renal it was 84%; in the test on CCRF-CEM leukemia it was 104%. For the same compound, the growth in the test on MOLT-4 leukemia was 92%.

Consider `Cc1c(Cl)cccc1S(=O)(=O)Nc1ccc2c(c1)C(=O)N(C1CCC(=O)NC1=O)C2=O` (centres undefined), for which the growth with HCT-15 colon is 24%; in the test on HT29 colon, 105%; in the test with SNB-75 CNS, 77.4%; in the test on SNB-19 CNS, 82.9%; with U251 CNS, 95.6%; in the test with PC-3 prostate, 95.4%. The growth is 100% in the test on SK-MEL-5 melanoma; 98.4% with UACC-62 melanoma; 122% in the test on LOX IMVI melanoma; 97.8% in the test on SK-MEL-28 melanoma; 107% in the test with SK-MEL-2 melanoma; 91.2% with EKVX NSCLC. In addition, the growth with SN12C renal was 89.4%; with UO-31 renal, 44%; in the test with TK-10 renal, 75.2%; in the test with ACHN renal it was 108%; in the test with A498 renal it was 91.1%; in the test on CCRF-CEM leukemia it was 25.5%. Besides, the growth with MOLT-4 leukemia was 3.6% (active).

Consider `O=S(=O)(Oc1ccc(-c2nnc(Nc3ccccc3)s2)cc1)C(F)(F)C(F)(F)C(F)(F)C(F)(F)C(F)(F)C(F)(F)F`, for which the growth in the test on HCT-15 colon is 98.7%; with HT29 colon, 109%; in the test with SNB-75 CNS, 99.9%; in the test with SNB-19 CNS it was 101%; in the test with U251 CNS, 107%; in the test with PC-3 prostate it was 110%. For the same compound, the growth in the test with SK-MEL-5 melanoma was 108%; in the test on UACC-62 melanoma it was 90.8%; with LOX IMVI melanoma, 99.8%; in the test with SK-MEL-28 melanoma it was 105%; in the test with SK-MEL-2 melanoma, 106%; in the test with EKVX NSCLC, 99.1%. The growth was 98.7% in the test on SN12C renal; 98.2% with UO-31 renal; 109% in the test with TK-10 renal; 103% with ACHN renal; 92.7% with CAKI-1 renal; 102% in the test with CCRF-CEM leukemia. In the test with MOLT-4 leukemia, the growth was -29.1% (active).

In the case of `NC(N)=Nc1ccc(Oc2cccc(NC(N)=Nc3ccc(Br)cc3)c2)cn1`, the growth in the test with HCT-15 colon was 85.4%; with HT29 colon it was 59.7%; with SNB-75 CNS it was 68.6%; with SNB-19 CNS, 18.8%; with U251 CNS it was 43.1%; in the test with PC-3 prostate it was 38.2%. For the same compound, the growth with SK-MEL-5 melanoma was 35.6%; with UACC-62 melanoma, 63.2%; in the test with LOX IMVI melanoma, 0.0918% (active); in the test on SK-MEL-28 melanoma it was 82.9%; with SK-MEL-2 melanoma, 84.3%; in the test with EKVX NSCLC it was 62%. Also, the growth in the test on SN12C renal was 20.6%; in the test with UO-31 renal, 85%; with TK-10 renal, 69.1%; with ACHN renal, 95.5%; with A498 renal it was 64.3%; in the test on CCRF-CEM leukemia it was 58.5%. Moreover, the growth in the test with MOLT-4 leukemia is 65%.
